FBW7 act – activators of human E3 ligase FBW7; AID 1259310; AlphaScreen FBW7–phospho-cyclin E peptide binding, activator screen; 0.13% of 650,000 active; Q969H0; normalized activity (activation), % at 26.1 µM; in the data active = normalized activity above about 1.9%;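 also: purified mutant Fbw7 with reduced substrate affinity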
TEAD-YAP inh – TEAD-YAP interaction inhibition; HEK-TIYL cells, TEAD-Gal4/YAP UAS-luciferase luminescence; inhibition, % at 9.12 µM; 1.4% of 640,000 active; in the data active = inhibition above about 32%;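 also: 0% = median of test compound wells and 100% = reference inhibitor wells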
GPR151 ag – human GPR151 activation | Q8TDV0 | PathHunter beta-arrestin GPR151 cells, luminescence | 1% of 650,000 active | activation, % at 11.2 µM | AID 1508602; in the data active = activation above about 4.9%;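 also: 0% = median of compound wells and 100% = cells with positive control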
MITF inh – inhibitors of human MITF. AID 1259374. 0.91% of 650,000 active. AlphaScreen MITF homodimerization, bead proximity signal. inhibition, % at 2.6 µM. O75030; in the data active = inhibition above about 50%;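 also: 0% = vehicle wells with protein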
Target sequence (O75030 whole entry, looked up): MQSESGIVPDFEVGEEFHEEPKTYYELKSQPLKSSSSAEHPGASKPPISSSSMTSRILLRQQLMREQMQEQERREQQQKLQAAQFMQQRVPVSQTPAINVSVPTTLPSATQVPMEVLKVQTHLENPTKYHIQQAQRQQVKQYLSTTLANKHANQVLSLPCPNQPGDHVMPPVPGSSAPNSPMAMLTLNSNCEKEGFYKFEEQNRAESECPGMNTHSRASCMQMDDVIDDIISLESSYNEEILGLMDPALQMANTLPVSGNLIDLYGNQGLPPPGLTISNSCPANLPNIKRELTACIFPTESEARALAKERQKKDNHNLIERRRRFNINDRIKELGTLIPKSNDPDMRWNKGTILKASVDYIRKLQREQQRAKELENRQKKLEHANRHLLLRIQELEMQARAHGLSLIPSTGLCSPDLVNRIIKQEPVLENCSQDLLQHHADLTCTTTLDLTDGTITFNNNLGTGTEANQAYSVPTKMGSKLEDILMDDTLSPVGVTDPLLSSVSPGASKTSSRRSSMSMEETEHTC
Numbers without * were called inactive. Compounds with a hit are over-represented: about 3.5% of the library has one in this group of screens.

How did CC(C)CC(=O)Nc1ccc2c(c1)CCC(=O)N2Cc1ccccc1 do in these assays?
FBW7 act: 0; TEAD-YAP inh: 7; GPR151 ag: -1; MITF inh: -3

How did COc1ccc(C(=O)Oc2ccc(C=C3C(=O)NC(=S)NC3=O)cc2)cc1 do in these assays?
FBW7 act: 0; TEAD-YAP inh: -2; GPR151 ag: 0; MITF inh: 12

How did CCCN1C=C(C(=O)OC)C(c2cccc(Oc3ccccc3)c2)C(C(=O)OC)=C1 do in these assays?
FBW7 act: 2.1*; TEAD-YAP inh: -4; GPR151 ag: -1; MITF inh: -20

Results for CN(C(=O)c1cccc2ncccc12)c1nc2c(s1)CCc1occc1-2 ?
FBW7 act: 7.5*; TEAD-YAP inh: -7; GPR151 ag: 0; MITF inh: 12

Results for O=S(=O)(O)CCc1cc[n+](CC(O)CO)cc1 (stereo not drawn) ?
FBW7 act: 2.8*; TEAD-YAP inh: 6; GPR151 ag: -1; MITF inh: 8

What do the screens show for `CC(C)n1cnc2c(NCc3nc4ccccc4[nH]3)nc(-c3ccc(C(=O)NC4CC4)cc3)nc21`?
FBW7 act: 0; TEAD-YAP inh: 78*; GPR151 ag: -1; MITF inh: 18

What do the screens show for `O=C1NC(=O)N(c2cccc(F)c2)C(=O)/C1=C/c1ccc(I)o1`?
FBW7 act: 0; TEAD-YAP inh: 11; GPR151 ag: 1; MITF inh: 78*

Results for COc1cc(/C=C(/C#N)C(=O)Nc2ccc(O)cc2)cc(I)c1O ?
FBW7 act: 0; TEAD-YAP inh: 50*; GPR151 ag: 0; MITF inh: -7

What do the screens show for `COC(=O)c1c(C)oc2cc(C)c(NS(=O)(=O)c3ccc(Br)cc3)cc12`?
FBW7 act: 0; TEAD-YAP inh: 34*; GPR151 ag: 0; MITF inh: 2

Results for CC1=CCC2C(=O)N(c3ccc(C(=O)Nc4ccccc4)cc3)C(=O)C2C1 (stereo not drawn) ?
FBW7 act: 0; TEAD-YAP inh: -26; GPR151 ag: 0; MITF inh: -15

What do the screens show for `COc1ccc(/C=C/C(=O)Nc2ccc(S(=O)(=O)N3CCCCCC3)cc2)cc1`?
FBW7 act: 0; TEAD-YAP inh: 32*; GPR151 ag: 1; MITF inh: 6

What do the screens show for `CCOC(=O)CN1c2ccccc2NC1C(C#N)c1ccc(OC)cc1` (stereo not drawn)?
FBW7 act: 0; TEAD-YAP inh: 36*; GPR151 ag: -2; MITF inh: 0

What do the screens show for `O=C(NCc1ccccc1)c1cccc(Nc2ccc(N3CCOCC3)cc2)n1`?
FBW7 act: 0; TEAD-YAP inh: 25; GPR151 ag: 3; MITF inh: 7

What do the screens show for `OC(COc1ccccc1F)CN1CCN(Cc2ccccc2)CC1` (stereo not drawn)?
FBW7 act: 0; TEAD-YAP inh: 8; GPR151 ag: -1; MITF inh: 7

How did CN(/N=C/c1cccn1C)C1=NCCN1 do in these assays?
FBW7 act: 0; TEAD-YAP inh: 4; GPR151 ag: 2; MITF inh: 12

Results for CC(C)N1CCC(=NNC(=O)c2cc(O)c(O)c(O)c2)CC1 ?
FBW7 act: 0; TEAD-YAP inh: 3; GPR151 ag: 0; MITF inh: 85*

How did Cc1cc(C)c(S(=O)(=O)N(C)CC(=O)Nc2ccc(S(N)(=O)=O)cc2)c(C)c1 do in these assays?
FBW7 act: 0; TEAD-YAP inh: 3; GPR151 ag: -1; MITF inh: -15

Results for Cc1ccc(Nc2c3c(c(C#N)c4nc5ccccc5n24)CCC3)cc1C ?
FBW7 act: 2.2*; TEAD-YAP inh: 2; GPR151 ag: -1; MITF inh: 19

How did O=C(Nc1nnc(COc2ccc(C3CCCCC3)cc2)s1)C12CC3CC(CC(C3)C1)C2 do in these assays?
FBW7 act: 1.9*; TEAD-YAP inh: -10; GPR151 ag: -1; MITF inh: 26

How did CC(=O)Nc1cc(-c2ccc(C)cc2)[nH]n1 do in these assays?
FBW7 act: 1.9*; TEAD-YAP inh: -58; GPR151 ag: 0; MITF inh: 19

What do the screens show for `O=C(Cn1cnc2c(nnn2-c2ccc(F)cc2)c1=O)NCc1ccccc1Cl`?
FBW7 act: 0; TEAD-YAP inh: 11; GPR151 ag: 1; MITF inh: -1

Results for Cc1nnc(SCC(=O)Nc2ccc(Cl)c([N+](=O)[O-])c2)s1 ?
FBW7 act: 0; TEAD-YAP inh: 14; GPR151 ag: -1; MITF inh: -3

What do the screens show for `C/C(=N/NC(=O)c1cnccn1)c1ccc(Cl)cc1`?
FBW7 act: 0; TEAD-YAP inh: -48; GPR151 ag: 0; MITF inh: -1

Results for CN(C)c1ccc(-c2cnc3ccc(NCc4ccc5c(c4)OCO5)nn23)cc1 ?
FBW7 act: 0; TEAD-YAP inh: 55*; GPR151 ag: 0; MITF inh: 7

How did COc1ccc(C2=Nc3ccccc3N=C(c3cc(OC)ccc3O)C2)cc1 do in these assays?
FBW7 act: 0; TEAD-YAP inh: -27; GPR151 ag: -1; MITF inh: 17

Results for CCCN1C(=O)C(O)(CC(=O)c2ccc([N+](=O)[O-])cc2)c2cc(Br)ccc21 (stereo not drawn) ?
FBW7 act: 0; TEAD-YAP inh: 50*; GPR151 ag: 0; MITF inh: 10

How did Cc1ccc(Cn2nc(C)c(NC(=O)c3noc(C)c3[N+](=O)[O-])c2C)cc1 do in these assays?
FBW7 act: 0; TEAD-YAP inh: 18; GPR151 ag: -1; MITF inh: 10

How did Cc1ccc(OCCn2cc(C(=S)N3CCCC3)c3ccccc32)cc1C do in these assays?
FBW7 act: 0; TEAD-YAP inh: 52*; GPR151 ag: 0; MITF inh: 14

What do the screens show for `COc1cc(OC)nc(Sc2ccccc2/C=N/O)n1`?
FBW7 act: 0; TEAD-YAP inh: 57*; GPR151 ag: 3; MITF inh: 4

What do the screens show for `COc1ccc(/C=C/C(=O)Nc2nc3ccccc3n2C)cc1`?
FBW7 act: 0; TEAD-YAP inh: -17; GPR151 ag: -1; MITF inh: 17

Results for CC(=O)N(Cc1ccc(F)cc1)C1=C(Cl)C(=O)c2ccccc2C1=O ?
FBW7 act: 0; TEAD-YAP inh: 13; GPR151 ag: -3; MITF inh: 10

How did COc1ccc(OC)c(C2CC(=O)c3c([nH]c(C(=O)OCCOC(C)C)c3C)C2)c1 (stereo not drawn) do in these assays?
FBW7 act: 0; TEAD-YAP inh: 45*; GPR151 ag: 1; MITF inh: -7

Results for CCOC(=O)CN=C(C)c1c(C)[nH]n(-c2nc3ccccc3s2)c1=O ?
FBW7 act: 0; TEAD-YAP inh: 49*; GPR151 ag: -10; MITF inh: 4

How did O=c1c(Cl)c(Cl)cnn1C12CC3CC(CC(C3)C1)C2 do in these assays?
FBW7 act: 0; TEAD-YAP inh: 78*; GPR151 ag: 0; MITF inh: 4

Bioassay records (PubChem BioAssay)
